High-throughput results from PubChem BioAssay.
GPR151 ag: activates the human receptor GPR151; activation, % at 11.2 µM; actives 1% (n = 650,000); Q8TDV0; PathHunter beta-arrestin GPR151 cells, luminescence; in the data active = activation above about 4.9%
Target sequence (Q8TDV0 whole entry, looked up): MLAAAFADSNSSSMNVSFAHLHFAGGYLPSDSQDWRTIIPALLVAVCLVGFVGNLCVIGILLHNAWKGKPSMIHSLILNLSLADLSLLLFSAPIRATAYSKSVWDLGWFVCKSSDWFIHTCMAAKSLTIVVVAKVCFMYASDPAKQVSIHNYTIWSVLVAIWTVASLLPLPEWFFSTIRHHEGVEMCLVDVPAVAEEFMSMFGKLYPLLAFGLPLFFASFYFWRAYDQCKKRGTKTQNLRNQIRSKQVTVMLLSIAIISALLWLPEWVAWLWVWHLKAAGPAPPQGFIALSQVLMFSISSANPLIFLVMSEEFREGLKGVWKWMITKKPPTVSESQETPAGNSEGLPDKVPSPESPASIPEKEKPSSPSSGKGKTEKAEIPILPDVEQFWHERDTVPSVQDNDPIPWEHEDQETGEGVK
TEAD-YAP block: TEAD-YAP interaction inhibition | actives 1.4% (n = 640,000) | inhibition, % at 9.12 µM | AID 1259422 | HEK-TIYL cells, TEAD-Gal4/YAP UAS-luciferase luminescence; in the data active = inhibition above about 32%
FBW7 activator: activators of human E3 ligase FBW7. AID 1259310. AlphaScreen FBW7–phospho-cyclin E peptide binding, activator screen. normalized activity (activation), % at 26.1 µM. actives 0.13% (n = 650,000); in the data active = normalized activity above about 1.9%;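 note: purified mutant Fbw7 with reduced substrate affinity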
MITF inh: inhibitors of human MITF; AlphaScreen MITF homodimerization, bead proximity signal; actives 0.91% (n = 650,000); inhibition, % at 2.6 µM; AID 1259374; in the data active = inhibition above about 50%
Each line names hits and unclear results; the compound was inactive in the other large screens. Rows were chosen to be rich in hits. Some 3.4% of all compounds tested hit in one or more screens of this group.

COc1ccc(-c2noc(CN(C(=O)c3cccc(Cl)c3)C(C)C)n2)cc1	none
CCSc1nnc(NC(=O)Cn2cnc3ccccc3c2=O)s1	none
COc1cccc(-c2nc3cc(N)ccc3o2)c1	TEAD-YAP block 49
Cc1ccc(C(C(=O)NC2CCCCC2)N(C(=O)C(F)(F)F)C2CC2)s1 (stereo unspecified)	none
Clc1cccc(CN2CCN(c3ncccn3)CC2)c1	none
Cc1ccc(N(CCC#N)C(=O)CCl)cc1	TEAD-YAP block 77
COc1ccc(/C=C2\N=C(c3ccco3)OC2=O)cc1OC	none
C=CCSc1nc2c(c(=O)[nH]c(=O)n2C)n1Cc1ccccc1Cl	none
CC(=O)c1ccc(-c2ccc(N)c(C(=O)c3ccccc3)c2)cc1	TEAD-YAP block 58
O=C(/C=C\c1ccco1)Nc1cc([N+](=O)[O-])ccc1F	TEAD-YAP block 60
CCOc1ccc(N(CC(=O)Nc2ccccc2C)S(=O)(=O)c2c(C)noc2C)cc1	TEAD-YAP block 55.1
CCOC(=O)C1(CCSC)NC(c2cccs2)C2C(=O)N(CC)C(=O)C21 (stereo unspecified)	TEAD-YAP block 32
Cc1ccc([N+](=O)[O-])cc1NC(=O)c1c(-c2c(Cl)cccc2Cl)noc1C	none
COc1ccccc1N1C(=O)NC(=O)/C(=C\c2ccco2)C1=O	MITF inh 62
Cc1ccc(-c2cnn3c(N4CCCCC4CCO)ccnc23)cc1C (stereo unspecified)	none
COc1ccc(S(=O)(=O)Nc2cccc(SC)c2)cc1C	none
CNC1=C(N2CCCCC2)C(=O)c2ccccc2C1=O	TEAD-YAP block 94.3
O=C1COc2cc(S(=O)(=O)NCc3ccc(F)cc3)ccc2N1	none
N#CC1=C(N)Oc2c(ccc3ccccc23)C1c1cccc([N+](=O)[O-])c1 (stereo unspecified)	TEAD-YAP block 66.0
c1ccc(-c2nc(NC3CC3)cc(-c3cccnc3)n2)nc1	TEAD-YAP block 44
CCCC(=O)Nc1ccc(NC(=O)c2cccc([N+](=O)[O-])c2C)cc1	none
c1n[nH]c(-c2ccc3cnc(Nc4ccc(-n5cnc(N6CCOCC6)n5)cc4)nc3c2)n1	TEAD-YAP block 65.2
CSC(Nc1ccc(Br)cc1)=C(C#N)C#N	TEAD-YAP block 38
Cc1sc(NC(=O)c2ccccc2Cl)c(C#N)c1C	FBW7 activator 2.6
COc1cc(Nc2nc(NC3CCC(O)CC3)nc3c2ncn3Cc2ccc(C(F)(F)F)cc2)cc(OC)c1OC (stereo unspecified)	TEAD-YAP block 47
COc1ccc(C(=O)N2CCN(c3ccc([N+](=O)[O-])c(NCCc4ccc(OC)c(OC)c4)c3)CC2)cc1Cl	TEAD-YAP block 59
COc1ccc2ccccc2c1/C=C1\SC(=Nc2ccc(C)cc2)NC1=O	TEAD-YAP block 53
Cc1oc(-c2ccc(Cl)cc2)nc1CN1CCCC(C(=O)NCCN2CCCC2)C1 (stereo unspecified)	none
Fc1ccc(-c2cc(N3CCC4(CC3)OCCO4)nc(-c3ccccn3)n2)cc1	none
COc1ccc(C2CCN(CC(=O)N3CCOCC3)CC2)cc1	none
CCOc1cc(/C=N/NC(=O)Cn2c(-c3nonc3N)nc3ccccc32)ccc1O	TEAD-YAP block 46
CCOC(=O)c1c(C)n(C)c2ccc(OCC(O)CNCc3ccccc3)cc12 (stereo unspecified)	none
Cn1cc(CC(=O)NCCOc2cccc3cccnc23)c2ccccc21	none
CC(=O)O[C@@H]1[C@@H](O)CN[C@@H]1Cc1ccccc1	TEAD-YAP block 101
COc1ccc(C(=O)NC(=O)NC2CCCC2)cc1	none
COc1cc(NC(=O)c2cccc(-c3ccc(C(=O)NC4CC4)cc3)n2)cc(OC)c1OC	TEAD-YAP block 34
CSc1nnc(NC(=O)c2ccccc2C)s1	TEAD-YAP block 40.7
O=c1oc2ccccc2cc1-c1cn(-c2ccc(F)cc2)c(=S)[nH]1	TEAD-YAP block 71.8
CN(C)CCOc1cc(-c2cn[nH]c2)ccc1NC(=O)C1COc2ccc(Cl)cc2C1 (stereo unspecified)	none
Cc1sc2ncnc(NCCC3=CCCCC3)c2c1C	TEAD-YAP block 44
Cc1ccc(OCC(=O)NC(=S)Nc2ccccn2)c(Br)c1	TEAD-YAP block 88
O=C1NC(=Nc2ccccc2)S/C1=C/c1ccccc1	none
COc1ccc(N/C=C(\C#N)C(N)=S)cc1OC	TEAD-YAP block 38
Cc1ccc(N(CC(=O)Nc2ccc(F)cc2F)S(=O)(=O)c2c(C)noc2C)cc1	none
COc1cc(OC)cc(-c2nc(-c3ccccn3)no2)c1	none
